From PubChem BioAssay
PABP1 MLLE inh: inhibitors of PABP1 MLLE–PAM2 peptide binding, primary screen, biochemical, fluorescence polarization, FITC-PAM2, GST-MLLE. 360,000 compounds, 0.36% hits. inhibition, % at 20 µM. AID 588489, 2011; in the data active = inhibition above about 35%, passing the limit was not always enough;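 also: plate controls were DMSO wells with GST-MLLE for no effect and wells lacking GST-MLLE protein for full effect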
eIF4H FP inh: human eIF4H binding inhibitors, primary screen, translation initiation inhibitor project, biochemical, uHTS, fluorescence polarization. eIF4H fluorescence polarization binding assay. inhibition, % at 35 µM. 290,000 compounds, 0.94% hits. AID 2012, 2009;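 also: calls also rest on retests at 20 µM and on dose response follow-up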
PABP FP inh: PABP poly(A) RNA binding inhibitors, primary screen, biochemical, fluorescence polarization, uHTS. Polyadenylate-binding protein 1 (Homo sapiens), P11940. inhibition, % at 35 µM. 290,000 compounds, 1% hits. AID 2014, 2009;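 also: calls also rest on retests at 20 µM and on dose response follow-up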
PERK inh: block of dimerizer-induced PERK translation repression, primary screen, PERK inhibitor project, CHO PERK-DD cells, SEAP luminescence, HTS | CHO PERK-DD fusion, SEAP luminescence translation reporter | inhibition, % at 5.6 µM | 220,000 compounds, 0.17% hits | AID 1416, 2008;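 active = inhibition above the mean inhibition of all tested compounds plus 3 SD, set separately per screening campaign, cut at about 2.9% in these data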;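 also: PERK kinase domain activated by AP20187 dimerizer at 100 nM; 0% = DMSO with dimerizer and 100% = rapamycin at 8.4 µM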
eIF4E-4G inh: eIF4E–eIF4G protein interaction inhibitors, primary screen, biochemical, uHTS, TR-FRET, eIF4GI fragment | Eukaryotic translation initiation factor 4E (Mus musculus) + Eukaryotic translation … | TR-FRET eIF4E-eIF4GI(517-606) binding, 2 h | inhibition, % at 21.7 µM | 220,000 compounds, 0.37% hits | AID 782, 2007;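 active = inhibition above about 30%, limit read from the data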;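 also: 0% = full FRET control wells and 100% = background wells lacking eIF4GI fragment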
* marks the source's active call; other numbers are inactive results; ? = inconclusive; · = no result given; [ ] = another dose, or the depositor's remark. Shown are actives, neighbours in structure and some others; about 1.6% of the full set was active somewhere. Unless noted, no rule for the calls is given here.

SMILES	PABP1 MLLE inh	eIF4H FP inh	PABP FP inh	PERK inh	eIF4E-4G inh
CCOC(=O)c1sc(NC(=O)/C=C/c2ccccc2)nc1C	26	11*	115	1	-3
O=c1c2[nH]c3ccccc3c2ncn1Cc1ccncc1	1	5	9	0	6
CC1(c2ccc([N+](=O)[O-])cc2)Nc2ccccc2S1 (stereo not drawn)	42*	1	-3	·	·
COCC(C)NS(=O)(=O)c1ccc(NC(=O)c2ccccn2)cc1 (stereo not drawn)	11	-7	-12	0	-5
CC(C)[C@H](NC(=O)Cc1ccccc1)C(=O)OCc1cc(=O)n2c(n1)sc1ccccc12	-15	75*	120*	0	19
COc1ccccc1N1CCN(C(=O)c2ccc3nc(-c4ccco4)c(-c4ccco4)nc3c2)CC1	13	92	8	-1	7
NC(=O)CSc1nccn1Cc1ccccc1	2	4	-1	0	-1
COc1ccc2c(c1)c(=O)oc1cc(OCC(=O)NC3CCCCC3)ccc12	-13	91*	18	1	7
CC(O)/C=C/c1cccc[n+]1C (stereo not drawn)	-117	14	85*	0	-11
COc1ccc(CN(Cc2cccnc2)S(=O)(=O)c2ccc(-n3cnnn3)c(C)c2)cc1OC	2	0	-2	-1	1
CCn1c(C)c(C(C)=O)c(N2CCN(C(c3ccccc3)c3ccccc3)CC2)nc1=S	-22	20	-6	0	-3
Cc1ccc(S(=O)(=O)Nc2nc(C)c(C(=O)N/N=C/c3ccccc3)s2)cc1	3	0	-13	0	-1
Cc1ccc(-c2ccc(/C=N/N3C(=O)C4C5C=CC(CC5)C4C3=O)o2)c([N+](=O)[O-])c1 (stereo not drawn)	19	53*	58*	0	-2
COc1ccccc1-c1nc(-c2ccc(Br)cc2)no1	2	0	-9	-1	0
O=C(CCN1CCOCC1)NNC(=S)NC(=O)c1ccccc1	38*	2	24	1	1
Cc1ccc2cc3cc(C(=O)NC4CCCCC4)oc3nc2c1	4	-2	-8	·	·
CN(C)S(=O)(=O)c1ccc(Cl)c(NC(=O)CN2C(=O)NC3(CCCC3)C2=O)c1	-14	-3	9	·	·
CC(C)(C)c1cc(C2COC(=O)COCCOCC(=O)OCCOCCO2)cc(C(C)(C)C)c1O (stereo not drawn)	-7	·	·	·	·
CO/N=C(\C(=O)N[C@@H]1C(=O)N2C(C(=O)O)=C(COC(N)=O)CS[C@H]12)c1ccco1	19	5.6*	118*	0	4
COc1ccccc1NS(=O)(=O)c1ccc(O)c(NC(=S)NCC2CCCO2)c1 (stereo not drawn)	40*	0	0	1	-3
Cc1cc(NC(=O)CSc2nnc(NCc3ccccc3)s2)no1	-38	-8	12	0	94*
O=C(/C=C/c1ccco1)NC(=S)Nc1ccc(C(=O)O)cc1	14	97*	79*	·	·
COC(=O)Cn1ncn2cccc2c1=O	-3	-9	-4	1	1
Nc1nnc(N2CCCCC2)s1	-7	2	-5	2	4
CC(C)OC(=O)Cc1nc2sc(-c3ccccc3)cc2c(=O)[nH]1	-73	2	-5	·	·
SMILES	PABP1 MLLE inh	eIF4H FP inh	PABP FP inh	PERK inh	eIF4E-4G inh
CCn1c(SCc2nc3sc(C(=O)O)c(C)c3c(=O)[nH]2)nc2ccccc21	-30	83*	80*	1	30
Cc1cc2cc(CNC(=O)Cc3ccc([N+](=O)[O-])cc3)ccc2n1C	40*	47	16	0	0
CN(C)c1nc(N2CCN(c3ccc(F)cc3)CC2)c(C#N)c(=O)o1	4	-11	9	1	2
O=Cc1c(N2CCN(CCO)CC2)nc2ccccn2c1=O	47*	?	?	·	·
O=C(O)COc1ccccc1/C=N/NC(=O)c1cccc(S(=O)(=O)N2CCOCC2)c1	3	2.2*	79	1	4
CCc1ccccc1NC(=O)CCS(=O)(=O)c1ccc(OC)cc1	16	54*	3	·	·
O=C(/C=C/c1ccc(Cl)cc1)N(c1ccccn1)C1CCCCC1	2	-5	-9	-1	-1
